Data: PMC7862700, “An all-to-all approach to the identification of sequence-specific readers for epigenetic DNA modifications on cytosine”

Experiments:
Experiment in all cases: DAPPL (digital affinity profiling via proximity ligation, sequencing); 10 mM Tris-HCl pH 7.5, 50 mM NaCl, 1 mM DTT, 4% glycerol, room temperature, 30 min; GST-TFs on glutathione beads, 16-mer random dsDNA library, 0.1% formaldehyde crosslink after washing; high values mean tight binding
[1] = biological target: T1, FEV (Homo sapiens, UniProt Q99581 1-238); conditions: protein: recombinant; tags: N-terminal GST; dsDNA, one strand shown
T1 sequence: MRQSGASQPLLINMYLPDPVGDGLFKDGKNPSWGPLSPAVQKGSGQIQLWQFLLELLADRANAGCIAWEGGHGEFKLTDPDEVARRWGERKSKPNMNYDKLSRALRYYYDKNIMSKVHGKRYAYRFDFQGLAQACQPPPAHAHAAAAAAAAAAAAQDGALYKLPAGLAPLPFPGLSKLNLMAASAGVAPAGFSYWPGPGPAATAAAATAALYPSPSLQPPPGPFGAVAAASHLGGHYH
In short: (§1)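 Sequencing on an Illumina NextSeq500 followed washing, crosslinking with 0.1% formaldehyde, proximity ligation (BsaI/T4 ligase, 1 h, 37 °C) and PCR amplification of pools that had been incubated for 30 min at room temperature with 200 nmole of a random double-stranded 16-mer DNA library in Tris/NaCl/DTT/glycerol buffer. Each pool held DNA-barcoded human transcription factors, expressed in yeast as GST fusions and captured on glutathione beads, plus a tag-only sample. Binding signal is a hexamer's read frequency for a factor divided by its frequency in the tag-only sample.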

[2] = biological target: ETV5 (Homo sapiens, UniProt P41161 1-510); conditions: protein: recombinant; tags: N-terminal GST; dsDNA, one strand shown
In short: as §1

[3] = biological target: HSF1 (Homo sapiens, UniProt Q00613 1-529); conditions: protein: recombinant; tags: N-terminal GST; chain copies: 3; dsDNA, one strand shown
In short: as §1

[4] = biological target: T2, SPIC (Homo sapiens, UniProt Q8N5J4 1-248); conditions: protein: recombinant; tags: N-terminal GST; dsDNA, one strand shown
T2 sequence: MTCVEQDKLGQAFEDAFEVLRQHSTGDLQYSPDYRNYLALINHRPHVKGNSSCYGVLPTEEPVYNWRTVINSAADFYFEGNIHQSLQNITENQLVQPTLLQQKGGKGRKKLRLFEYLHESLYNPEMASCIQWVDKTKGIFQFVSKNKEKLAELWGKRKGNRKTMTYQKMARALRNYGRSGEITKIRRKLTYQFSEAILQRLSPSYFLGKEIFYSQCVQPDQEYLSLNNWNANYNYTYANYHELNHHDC
In short: as §1

[5] = biological target: ELF4 (Homo sapiens, UniProt Q99607 1-663); conditions: protein: recombinant; tags: N-terminal GST; dsDNA, one strand shown
In short: as §1

[6] = biological target: T3, ELK4 (Homo sapiens, UniProt P28324-2 1-405); conditions: protein: recombinant; tags: N-terminal GST; dsDNA, one strand shown
T3 sequence: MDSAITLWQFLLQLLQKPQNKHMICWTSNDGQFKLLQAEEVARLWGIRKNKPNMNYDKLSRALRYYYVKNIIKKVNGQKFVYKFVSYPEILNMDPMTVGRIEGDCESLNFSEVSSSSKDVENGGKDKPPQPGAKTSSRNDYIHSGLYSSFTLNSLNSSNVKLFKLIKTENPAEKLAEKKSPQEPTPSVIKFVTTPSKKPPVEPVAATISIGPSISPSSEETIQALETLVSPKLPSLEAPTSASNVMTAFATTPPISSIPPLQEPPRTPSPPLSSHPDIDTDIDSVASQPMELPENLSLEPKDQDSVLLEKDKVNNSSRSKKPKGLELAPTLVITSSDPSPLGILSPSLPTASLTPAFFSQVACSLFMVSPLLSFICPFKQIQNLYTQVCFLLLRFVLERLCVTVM
In short: as §1

[7] = biological target: T4, ETV2 (Homo sapiens, UniProt O00321 1-342); conditions: protein: recombinant; tags: N-terminal GST; dsDNA, one strand shown
T4 sequence: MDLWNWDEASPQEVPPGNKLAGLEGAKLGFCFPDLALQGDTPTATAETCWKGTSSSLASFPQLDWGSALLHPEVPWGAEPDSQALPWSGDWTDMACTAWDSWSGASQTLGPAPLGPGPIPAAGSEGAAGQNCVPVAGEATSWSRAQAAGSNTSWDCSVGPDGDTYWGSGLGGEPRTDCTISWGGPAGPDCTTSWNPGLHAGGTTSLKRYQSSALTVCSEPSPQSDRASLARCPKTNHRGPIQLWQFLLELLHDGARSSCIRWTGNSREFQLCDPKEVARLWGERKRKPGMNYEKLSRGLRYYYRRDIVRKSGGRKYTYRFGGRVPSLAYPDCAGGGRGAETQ
In short: as §1

[8] = biological target: T5, ELF3 (Homo sapiens, UniProt P78545 1-371); conditions: protein: recombinant; tags: N-terminal GST; dsDNA, one strand shown
T5 sequence: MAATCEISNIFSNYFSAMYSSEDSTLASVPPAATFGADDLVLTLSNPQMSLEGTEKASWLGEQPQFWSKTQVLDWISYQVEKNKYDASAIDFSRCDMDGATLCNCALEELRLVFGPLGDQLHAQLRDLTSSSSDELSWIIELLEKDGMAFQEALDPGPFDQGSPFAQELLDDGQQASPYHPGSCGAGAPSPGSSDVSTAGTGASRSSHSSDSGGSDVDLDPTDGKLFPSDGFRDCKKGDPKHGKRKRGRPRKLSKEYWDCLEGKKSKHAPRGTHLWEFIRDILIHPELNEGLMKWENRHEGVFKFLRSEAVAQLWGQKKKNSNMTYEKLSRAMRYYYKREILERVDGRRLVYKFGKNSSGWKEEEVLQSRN
In short: as §1

[9] = biological target: CRX (Homo sapiens, UniProt O43186 1-299); conditions: protein: recombinant; tags: N-terminal GST; dsDNA, one strand shown
In short: as §1

[10] = biological target: ETV1 (Homo sapiens, UniProt P50549 1-477); conditions: protein: recombinant; tags: N-terminal GST; dsDNA, one strand shown
In short: as §1

[11] = biological target: T6, ETV3L (Homo sapiens, UniProt Q6ZN32 1-361); conditions: protein: recombinant; tags: N-terminal GST; dsDNA, one strand shown
T6 sequence: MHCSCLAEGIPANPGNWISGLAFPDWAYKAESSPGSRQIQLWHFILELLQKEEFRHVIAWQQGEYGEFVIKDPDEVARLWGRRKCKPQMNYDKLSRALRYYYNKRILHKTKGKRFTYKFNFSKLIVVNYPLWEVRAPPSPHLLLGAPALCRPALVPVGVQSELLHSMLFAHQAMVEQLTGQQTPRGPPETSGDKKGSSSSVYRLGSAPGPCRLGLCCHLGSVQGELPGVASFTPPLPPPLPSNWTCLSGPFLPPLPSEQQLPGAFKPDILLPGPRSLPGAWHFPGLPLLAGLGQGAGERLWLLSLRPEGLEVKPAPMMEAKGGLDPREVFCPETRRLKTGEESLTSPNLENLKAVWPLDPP
In short: as §1

[12] = biological target: T7, ETS2 (Homo sapiens, UniProt P15036 1-469); conditions: protein: recombinant; tags: N-terminal GST; dsDNA, one strand shown
T7 sequence: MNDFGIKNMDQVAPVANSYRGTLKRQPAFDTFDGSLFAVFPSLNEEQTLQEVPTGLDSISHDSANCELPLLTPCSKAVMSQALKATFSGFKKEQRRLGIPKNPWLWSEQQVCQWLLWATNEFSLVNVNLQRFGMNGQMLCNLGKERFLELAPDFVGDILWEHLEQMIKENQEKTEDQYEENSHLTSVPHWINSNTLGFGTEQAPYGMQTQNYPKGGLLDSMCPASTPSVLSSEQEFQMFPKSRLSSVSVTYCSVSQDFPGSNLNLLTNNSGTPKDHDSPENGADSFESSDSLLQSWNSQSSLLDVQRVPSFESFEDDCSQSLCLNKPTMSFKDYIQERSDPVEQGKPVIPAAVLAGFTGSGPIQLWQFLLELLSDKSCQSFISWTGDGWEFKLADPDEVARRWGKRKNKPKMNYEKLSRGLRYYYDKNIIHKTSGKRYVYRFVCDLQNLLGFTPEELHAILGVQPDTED
In short: as §1

[13] = biological target: T8, SPDEF (Homo sapiens, UniProt O95238 1-335); conditions: protein: recombinant; tags: N-terminal GST; dsDNA, one strand shown
T8 sequence: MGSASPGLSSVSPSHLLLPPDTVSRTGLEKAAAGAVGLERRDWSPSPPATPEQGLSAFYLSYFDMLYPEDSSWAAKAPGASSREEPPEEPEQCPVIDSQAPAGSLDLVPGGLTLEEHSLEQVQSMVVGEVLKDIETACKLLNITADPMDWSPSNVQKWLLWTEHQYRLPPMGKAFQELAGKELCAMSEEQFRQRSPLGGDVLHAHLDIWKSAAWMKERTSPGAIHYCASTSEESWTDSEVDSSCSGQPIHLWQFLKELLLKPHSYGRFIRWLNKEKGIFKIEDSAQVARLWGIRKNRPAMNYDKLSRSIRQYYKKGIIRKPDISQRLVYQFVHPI
In short: as §1

[14] = biological target: T9, ETV7 (Homo sapiens, UniProt Q9Y603 1-341); conditions: protein: recombinant; tags: N-terminal GST; dsDNA, one strand shown
T9 sequence: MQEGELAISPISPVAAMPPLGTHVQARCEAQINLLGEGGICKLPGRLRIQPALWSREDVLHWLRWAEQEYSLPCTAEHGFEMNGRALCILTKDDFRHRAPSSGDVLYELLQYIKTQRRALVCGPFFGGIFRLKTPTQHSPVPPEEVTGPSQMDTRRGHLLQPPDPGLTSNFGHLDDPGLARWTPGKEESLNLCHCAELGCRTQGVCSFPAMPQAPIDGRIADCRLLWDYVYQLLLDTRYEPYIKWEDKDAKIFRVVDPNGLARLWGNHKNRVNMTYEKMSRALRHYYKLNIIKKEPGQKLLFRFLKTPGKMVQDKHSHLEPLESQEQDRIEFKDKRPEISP
In short: as §1

[15] = biological target: T10, ELF5 (Homo sapiens, UniProt Q9UKW6-2 1-255); conditions: protein: recombinant; tags: N-terminal GST; dsDNA, one strand shown
T10 sequence: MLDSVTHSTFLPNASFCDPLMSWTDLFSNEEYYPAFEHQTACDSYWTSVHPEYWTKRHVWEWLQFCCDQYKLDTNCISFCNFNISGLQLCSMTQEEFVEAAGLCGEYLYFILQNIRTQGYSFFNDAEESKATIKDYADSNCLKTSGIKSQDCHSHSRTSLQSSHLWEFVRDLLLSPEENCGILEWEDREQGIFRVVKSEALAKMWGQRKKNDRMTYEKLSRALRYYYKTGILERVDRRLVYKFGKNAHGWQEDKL
In short: as §1

[16] = biological target: T11, ETV3 (Homo sapiens, UniProt P41162-2 1-143); conditions: protein: recombinant; tags: N-terminal GST; dsDNA, one strand shown
T11 sequence: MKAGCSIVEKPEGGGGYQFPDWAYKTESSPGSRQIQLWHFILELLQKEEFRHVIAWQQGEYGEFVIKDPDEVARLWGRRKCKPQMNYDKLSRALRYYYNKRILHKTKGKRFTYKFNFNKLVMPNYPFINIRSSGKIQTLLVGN
In short: as §1

[17] = biological target: ETV6 (Homo sapiens, UniProt P41212 1-452); conditions: protein: recombinant; tags: N-terminal GST; dsDNA, one strand shown
In short: as §1

Sequence of ELF4 (Q99607 whole entry): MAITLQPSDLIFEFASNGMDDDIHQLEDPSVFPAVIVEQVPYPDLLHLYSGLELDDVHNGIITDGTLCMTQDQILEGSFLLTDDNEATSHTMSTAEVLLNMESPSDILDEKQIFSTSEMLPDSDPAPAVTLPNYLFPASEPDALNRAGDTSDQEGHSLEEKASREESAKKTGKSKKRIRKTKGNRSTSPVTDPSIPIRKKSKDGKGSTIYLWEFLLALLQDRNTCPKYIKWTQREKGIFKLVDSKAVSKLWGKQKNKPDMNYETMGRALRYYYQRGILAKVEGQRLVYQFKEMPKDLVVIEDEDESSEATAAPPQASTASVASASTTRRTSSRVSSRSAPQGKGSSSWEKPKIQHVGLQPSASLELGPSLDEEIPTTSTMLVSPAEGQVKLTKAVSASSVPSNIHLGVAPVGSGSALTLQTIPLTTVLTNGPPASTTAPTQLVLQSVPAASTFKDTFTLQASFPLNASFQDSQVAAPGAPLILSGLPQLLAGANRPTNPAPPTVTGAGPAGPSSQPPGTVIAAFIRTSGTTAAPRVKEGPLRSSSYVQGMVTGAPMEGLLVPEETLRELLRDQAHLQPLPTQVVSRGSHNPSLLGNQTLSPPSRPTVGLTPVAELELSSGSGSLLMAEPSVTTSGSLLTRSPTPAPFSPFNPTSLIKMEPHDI
Sequence of HSF1 (Q00613 whole entry): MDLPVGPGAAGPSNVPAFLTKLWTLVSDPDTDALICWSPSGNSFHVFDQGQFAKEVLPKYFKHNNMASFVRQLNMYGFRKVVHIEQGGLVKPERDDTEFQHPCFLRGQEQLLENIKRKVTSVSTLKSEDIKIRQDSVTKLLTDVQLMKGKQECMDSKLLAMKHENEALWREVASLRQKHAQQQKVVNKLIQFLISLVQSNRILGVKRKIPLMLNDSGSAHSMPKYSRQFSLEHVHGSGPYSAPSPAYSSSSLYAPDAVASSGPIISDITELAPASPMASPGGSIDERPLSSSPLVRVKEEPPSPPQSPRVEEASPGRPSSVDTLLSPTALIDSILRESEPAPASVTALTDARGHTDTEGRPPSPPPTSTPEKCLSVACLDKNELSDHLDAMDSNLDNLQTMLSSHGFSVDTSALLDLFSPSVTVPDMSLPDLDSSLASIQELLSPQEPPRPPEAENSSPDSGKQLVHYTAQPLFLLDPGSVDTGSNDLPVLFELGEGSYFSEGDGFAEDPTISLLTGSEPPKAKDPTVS
Sequence of ETV1 (P50549 whole entry): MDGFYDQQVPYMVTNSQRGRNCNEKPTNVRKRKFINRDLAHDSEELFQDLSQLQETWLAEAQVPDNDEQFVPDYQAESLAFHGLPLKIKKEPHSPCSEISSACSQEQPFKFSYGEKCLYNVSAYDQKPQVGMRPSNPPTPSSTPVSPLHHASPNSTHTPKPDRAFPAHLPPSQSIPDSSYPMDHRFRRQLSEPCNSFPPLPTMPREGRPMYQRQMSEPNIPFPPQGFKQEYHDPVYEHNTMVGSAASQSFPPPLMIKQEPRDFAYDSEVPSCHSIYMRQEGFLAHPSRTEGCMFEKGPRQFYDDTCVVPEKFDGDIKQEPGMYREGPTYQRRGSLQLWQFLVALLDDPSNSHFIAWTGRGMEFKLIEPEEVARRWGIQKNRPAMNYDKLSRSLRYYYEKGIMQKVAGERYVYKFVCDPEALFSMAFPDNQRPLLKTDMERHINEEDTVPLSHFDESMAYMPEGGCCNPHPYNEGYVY
Sequence of CRX (O43186 whole entry): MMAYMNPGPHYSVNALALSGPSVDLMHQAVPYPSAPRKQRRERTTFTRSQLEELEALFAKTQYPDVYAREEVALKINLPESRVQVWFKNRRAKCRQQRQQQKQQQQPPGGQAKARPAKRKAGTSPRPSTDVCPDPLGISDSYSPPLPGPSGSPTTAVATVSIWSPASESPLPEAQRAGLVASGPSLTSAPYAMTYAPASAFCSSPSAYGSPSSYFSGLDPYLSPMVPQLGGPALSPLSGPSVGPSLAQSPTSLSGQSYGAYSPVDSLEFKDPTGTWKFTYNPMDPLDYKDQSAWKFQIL
Sequence of ETV5 (P41161 whole entry): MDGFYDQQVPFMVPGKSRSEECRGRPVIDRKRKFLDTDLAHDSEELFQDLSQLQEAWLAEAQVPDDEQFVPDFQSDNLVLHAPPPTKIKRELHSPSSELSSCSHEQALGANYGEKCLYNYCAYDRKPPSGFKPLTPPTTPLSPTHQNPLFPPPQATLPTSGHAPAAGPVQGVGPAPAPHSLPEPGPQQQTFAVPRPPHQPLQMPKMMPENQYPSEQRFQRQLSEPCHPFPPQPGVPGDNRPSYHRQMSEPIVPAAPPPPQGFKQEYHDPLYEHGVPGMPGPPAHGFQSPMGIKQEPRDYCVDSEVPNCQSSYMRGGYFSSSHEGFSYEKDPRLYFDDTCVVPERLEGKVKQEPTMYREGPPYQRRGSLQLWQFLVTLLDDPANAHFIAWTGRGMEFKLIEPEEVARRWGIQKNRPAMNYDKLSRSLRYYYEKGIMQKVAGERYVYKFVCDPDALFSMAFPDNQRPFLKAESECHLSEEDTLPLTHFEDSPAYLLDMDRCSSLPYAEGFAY
Sequence of ETV6 (P41212 whole entry): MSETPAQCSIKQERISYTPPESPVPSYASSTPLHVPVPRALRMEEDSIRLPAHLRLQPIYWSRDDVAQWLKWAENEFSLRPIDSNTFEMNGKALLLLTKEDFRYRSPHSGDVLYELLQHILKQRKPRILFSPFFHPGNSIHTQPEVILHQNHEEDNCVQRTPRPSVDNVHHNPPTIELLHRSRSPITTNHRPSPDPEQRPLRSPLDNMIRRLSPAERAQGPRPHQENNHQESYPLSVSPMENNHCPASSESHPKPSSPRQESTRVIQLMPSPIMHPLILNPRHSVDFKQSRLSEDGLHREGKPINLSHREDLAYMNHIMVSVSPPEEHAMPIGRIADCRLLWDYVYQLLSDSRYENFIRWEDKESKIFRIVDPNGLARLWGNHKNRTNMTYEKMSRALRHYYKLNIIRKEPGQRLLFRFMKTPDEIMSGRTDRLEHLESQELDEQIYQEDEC

AAAAGT
binding signal [1]: 1.04 fold enrichment (6-mer frequency, TF over GST control) | binding signal [2]: 1.06 fold enrichment (6-mer frequency, TF over GST control) | binding signal [3]: 1.06 fold enrichment (6-mer frequency, TF over GST control) | binding signal [4]: 1.1 fold enrichment (6-mer frequency, TF over GST control) | binding signal [5]: 1.1 fold enrichment (6-mer frequency, TF over GST control) | binding signal [6]: 1.24 fold enrichment (6-mer frequency, TF over GST control) | binding signal [7]: 1.03 fold enrichment (6-mer frequency, TF over GST control) | binding signal [8]: 1.12 fold enrichment (6-mer frequency, TF over GST control) | binding signal [9]: 1.09 fold enrichment (6-mer frequency, TF over GST control) | binding signal [10]: 1.13 fold enrichment (6-mer frequency, TF over GST control) | binding signal [11]: 1.08 fold enrichment (6-mer frequency, TF over GST control) | binding signal [12]: 1.07 fold enrichment (6-mer frequency, TF over GST control) | binding signal [13]: 1.12 fold enrichment (6-mer frequency, TF over GST control) | binding signal [14]: 1.16 fold enrichment (6-mer frequency, TF over GST control) | binding signal [15]: 1.08 fold enrichment (6-mer frequency, TF over GST control) | binding signal [16]: 1.07 fold enrichment (6-mer frequency, TF over GST control) | binding signal [17]: 1.06 fold enrichment (6-mer frequency, TF over GST control)
